# Where “and” joins values, the source holds several entries; their conditions need not be identical. Equal values may be shown once. Records with an inconclusive call do not appear. A call without a number means that no potency is given here. Calls of active or inactive are those of the source. Unless noted, calls come from the whole dose curve; as a rule, active = well fitted curve in the direction sought with a large enough effect; inconclusive = small, poorly fitted or top-dose-only effect, or another doubt; inactive = no such curve, though single readings can be large; an effect the other way counts as inactive or inconclusive.
# Experiments:
# [1] = Cell Viability - SK-N-SH (AID 435; calls by dose curve; note: potency is the fitted concentration of half-maximal effect); settings: SK-N-SH neuroblastoma cell viability qHTS
# In short: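 qHTS cytotoxicity: CellTiter-Glo ATP luminescence after 40 h compound exposure of human neuroblastoma SK-N-SH cells at 37 °C. AC50 derived by Hill-equation fitting, with DMSO as basal and 100 uM tamoxifen as full inhibition.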
# [2] = Cellular Toxicity (caspase-3) HUV-EC-C (AID 656); settings: HUV-EC-C cells, caspase-3 activation (apoptosis), vehicle = 0, 100 µM tamoxifen = 100%; series mostly up to 92.2 µM
# In short: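 Luminescent Caspase-Glo 3/7 readout after 16 h, 37 °C compound exposure of HUV-EC-C endothelial cells, 1000 per well, complete medium. AC50 derived by Hill fitting, with DMSO as baseline and 100 uM tamoxifen as full activation.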
# [3] = Cellular Toxicity (caspase-3) H-4-II-E (AID 663); settings: H-4-II-E rat hepatoma; Potency: caspase-3 activation; series mostly up to 92.2 µM;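 note: cells exposed to compound for 16 hr before readout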
# In short: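 H-4-II-E rat hepatoma, 1500 cells/well, 5 hr settle at 37 °C; compound 16 hr, 37 °C, complete medium; Caspase-Glo 3/7, 20 min RT; luminescence. DMSO = 0%, 100 uM tamoxifen = 100%; Hill-equation AC50.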
# [4] = MultiTox-Fluor Cytotoxicity Assay - LYMP1-002 - Dead Cells (AID 960); settings: LYMP1-002 lymphoblastoid cells, dead-cell protease fluorescence; series mostly up to 46.1 µM; note: nearly all actives have a fitted effect of over 60% in size
# In short: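 Readout: fluorescence at 485/520 from cell-impermeant bis-AAF-R110 cleaved by proteases leaking from damaged cells. LYMP1-002 lymphoblastoid line, 16 hr compound treatment at 37 C, concentration-response in qHTS format; Hill-equation AC50 values.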
# [5] = Cell Viability - LYMP2-004 (AID 966); settings: LYMP2-004 lymphoblastoid cell viability, qHTS; series mostly up to 92.2 µM; note: nearly all actives have a fitted effect of over 65% in size
# In short: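 Luminescent ATP read-out (CellTiter-Glo, 30 min RT) after 24 hr compound exposure at 37 C; 2500 lymphoblastoid cells/well, complete medium. Decrease in ATP = cytotoxicity; AC50 from standard Hill model.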
# [6] = Cell Viability - LYMP2-005 (AID 967); settings: LYMP2-005 lymphoblastoid cell viability; series mostly up to 92.2 µM
# In short: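 LYMP2-005 human lymphoblastoid cells (2500/well) were treated with compounds for 24 h at 37 C. Intracellular ATP was then measured by CellTiter-Glo luminescence after 30 min at room temperature. AC50 values came from Hill-equation fits of qHTS concentration-response data.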
# [7] = Cell Viability - LYMP2-013 (AID 970); settings: LYMP2-013 lymphoblastoid cells viability; series mostly up to 92.2 µM; note: nearly all actives have a fitted effect of over 55% in size
# In short: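 CellTiter-Glo luminescence (cellular ATP) read after 30 min at RT. Cells: human lymphoblastoid line, 2500/well, 24 hr compound exposure at 37 C. Tetraoctylammonium bromide positive control; AC50 via standard Hill fit of qHTS titrations.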
# [8] = Cell Viability - LYMP2-025 (AID 976); settings: LYMP2-025 lymphoblastoid cell viability; series mostly up to 92.2 µM
# In short: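 CellTiter-Glo luminescence (cellular ATP) after 24 h compound exposure at 37 C; LYMP2-025 human lymphoblastoid cells, 2500/well, complete medium. Tetraoctylammonium bromide positive control. AC50 by Hill equation fit of qHTS concentration-response.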
# [9] = Cell Viability - LYMP2-007 (AID 979); settings: LYMP2-007 lymphoblastoid cell viability; series mostly up to 92.2 µM;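 note: cells exposed to compound for 24 h before reading; nearly all actives have a fitted effect of over 60% in size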
# In short: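 qHTS cytotoxicity: 2500 cells/well, 5 hr 37 C settle, compound 24 hr 37 C, CellTiter-Glo 30 min RT, luminescence. Decrease in ATP = toxicity. AC50 by standard Hill equation; tetraoctylammonium bromide positive control.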
# [10] = Cell Viability - LYMP2-014 (AID 983); settings: LYMP2-014 lymphoblastoid cells, viability qHTS; series mostly up to 92.2 µM; note: nearly all actives have a fitted effect of over 50% in size
# In short: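 2500 cells/well, 5 hr 37 C; cpd 24 hr 37 C, complete medium; CellTiter-Glo 30 min RT, luminescence; ATP loss = toxicity; AC50 via Hill eqn; tetraoctylammonium bromide positive control.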
# [11] = Cell Viability - LYMP2-018 (AID 985); settings: LYMP2-018 lymphoblastoid cells, viability (qHTS); series mostly up to 92.2 µM; note: nearly all actives have a fitted effect of over 50% in size
# In short: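 2500 cells/well; 5 hr 37 C; cmpd 24 hr 37 C, complete medium; CellTiter-Glo 30 min RT; luminescence. Tetraoctylammonium bromide positive control. AC50 via Hill fit.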
# [12] = Cell Viability - LYMP2-022 (AID 987); settings: LYMP2-022 lymphoblastoid cell viability; series mostly up to 92.2 µM; note: nearly all actives have a fitted effect of over 55% in size
# In short: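 Luminescent ATP read-out (CellTiter-Glo, 30 min, RT) after 24 hr, 37 C compound exposure of 2500 human lymphoblastoid cells/well in complete medium. Cytotoxicity taken as concentration-dependent ATP loss; AC50 from standard Hill equation.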
# [13] = Cell Viability - LYMP2-024 (AID 988); settings: LYMP2-024 lymphoblastoid cell viability; series mostly up to 92.2 µM; note: nearly all actives have a fitted effect of over 60% in size
# In short: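 ATP-based luminescence (CellTiter-Glo, 30 min RT) after 24 h compound exposure at 37 C of 2500 lymphoblastoid cells/well; decrease in ATP taken as cytotoxicity. qHTS concentration-response fitted to standard Hill equation for AC50.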
# [14] = qHTS assay for small molecule agonists of retinoid X receptor alpha signaling (AID 588544); settings: HEK293T RXRa-UAS-bla, beta-lactamase reporter, 18 h; 530 nm emission
# [15] = molecular target: Thyroid hormone receptor beta (Homo sapiens) (UniProt P10828); assay: qHTS assay for small molecule agonists of thyroid hormone receptor beta signaling (AID 588545; calls by dose curve); settings: TR-UAS-bla GripTite HEK 293, beta-lactamase ratio, agonist mode, 18 h; series mostly up to 76.7 µM
# In short: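 In this cell-based screen, titrated compounds act on HEK 293 cells held in medium with 2% charcoal/dextran FBS, NEAA and pyruvate for 18 hrs at 37 C. Responses are expressed relative to T3 (10 nM) as 100% and basal DMSO as 0%.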
# [16] = qHTS assay for small molecule antagonists of retinoid X receptor alpha signaling (AID 588546); settings: HEK293T RXRa-UAS-bla, beta-lactamase ratio, antagonist mode; measured here: W530 green channel, cytotoxicity proxy;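 note: cells stimulated with 9-cis-retinoic acid as agonist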
# In short: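 Beta-lactamase reporter inhibition, read as CCF4 fluorescence ratio (ex 405, em 460/530 nm) after 2 h at RT. HEK293T UAS-bla cells, 2500/well, were stimulated with 9-cis-RA at 500 or 100 nM final alongside test compound for 18 h at 37 C.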
# [17] = molecular target: Thyroid hormone receptor beta (Homo sapiens) (UniProt P10828); assay: qHTS assay for small molecule antagonists of thyroid hormone receptor beta signaling (AID 588547; active = well fitted inhibition curve with a large enough effect in the signal ratio, with a control signal flat, not every such curve was filed as active; the % refers to the signal ratio;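 note: cells stimulated with 0.4 nM T3 agonist during compound exposure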); settings: TR-UAS-bla HEK293, beta-lactamase ratio, antagonist mode, 18 h
# In short: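 TR-UAS-bla GripTite HEK293 cells in 2% charcoal/dextran FBS medium; compounds 0.59 nM to 92 uM with T3 at 0.4nM final, 18 h at 37 C. Beta-lactamase read by CCF4 fluorescence (460/530 nm); Hill fits gave IC50 and efficacy.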
# [18] = molecular target: Tumor necrosis factor (Homo sapiens) (UniProt P01375); assay: qHTS assay to identify small molecules that stimulate Tumor Necrosis Factor-alpha (TNF-alpha) secretion (AID 651757; active = well fitted curve in the direction sought with a large enough effect in the signal ratio; the % refers to the signal ratio); settings: Human cells, HTRF 665/615 ratio; series mostly up to 92.2 µM
# In short: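 THP-1 cells, 3000/well; compound 17 hrs, 37 C; add cryptate/XL665 anti-TNF-alpha antibody pair; 3 hr RT; TR-FRET (HTRF) read of secreted TNF-alpha. Quantitative HTS format.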
# [19] = qHTS assay for cell viability of HEK293 cells (AID 743288); settings: ATP luminescence (CellTiter-Glo), 18 h, stronger effect = lower value; note: nearly all actives have a fitted effect of over 50% in size
# In short: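 Readout is luciferase-coupled ATP content (CellTiter-Glo luminescence, 30 min room temperature) as a measure of metabolically competent cells. Parental HEK293 cells were plated 5 h or more before compound addition, then treated 18 h at 37 C.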
# [20] = molecular target: Nuclear receptor subfamily 1 group I member 2 (Rattus norvegicus) (UniProt Q9R1A7); assay: qHTS assay for small molecule activators of the rat pregnane X receptor (rPXR) signaling pathway (AID 651751; call rule not given here); settings: rPXR reporter cells, luciferase (One-Glo), 24 h
# Nuclear receptor subfamily 1 group I member 2 (Rattus norvegicus), sequence (Q9R1A7 whole entry, looked up): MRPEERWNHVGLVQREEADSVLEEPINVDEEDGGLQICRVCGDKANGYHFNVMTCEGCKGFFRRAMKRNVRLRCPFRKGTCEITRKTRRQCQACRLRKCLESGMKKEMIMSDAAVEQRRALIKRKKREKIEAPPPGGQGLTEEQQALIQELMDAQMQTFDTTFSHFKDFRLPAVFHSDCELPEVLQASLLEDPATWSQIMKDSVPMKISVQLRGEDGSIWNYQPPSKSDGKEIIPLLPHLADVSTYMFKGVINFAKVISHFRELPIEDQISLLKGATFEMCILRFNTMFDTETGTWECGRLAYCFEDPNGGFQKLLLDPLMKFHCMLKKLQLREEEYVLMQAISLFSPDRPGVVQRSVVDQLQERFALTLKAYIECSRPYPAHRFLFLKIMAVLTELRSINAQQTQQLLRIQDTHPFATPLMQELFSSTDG
# Thyroid hormone receptor beta (Homo sapiens), sequence (P10828 whole entry, looked up): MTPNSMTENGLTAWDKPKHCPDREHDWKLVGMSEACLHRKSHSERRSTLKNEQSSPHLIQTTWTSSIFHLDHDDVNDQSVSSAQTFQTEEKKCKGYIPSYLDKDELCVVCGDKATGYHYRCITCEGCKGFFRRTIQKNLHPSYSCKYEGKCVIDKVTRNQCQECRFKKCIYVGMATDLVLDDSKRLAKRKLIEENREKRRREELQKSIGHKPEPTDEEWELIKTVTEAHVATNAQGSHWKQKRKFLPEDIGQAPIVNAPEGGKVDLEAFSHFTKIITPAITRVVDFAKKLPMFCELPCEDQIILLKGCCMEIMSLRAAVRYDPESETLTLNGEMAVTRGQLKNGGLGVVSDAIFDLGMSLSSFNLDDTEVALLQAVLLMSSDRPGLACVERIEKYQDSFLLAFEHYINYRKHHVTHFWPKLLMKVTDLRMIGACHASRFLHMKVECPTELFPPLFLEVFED
# Tumor necrosis factor (Homo sapiens), sequence (P01375 whole entry, looked up): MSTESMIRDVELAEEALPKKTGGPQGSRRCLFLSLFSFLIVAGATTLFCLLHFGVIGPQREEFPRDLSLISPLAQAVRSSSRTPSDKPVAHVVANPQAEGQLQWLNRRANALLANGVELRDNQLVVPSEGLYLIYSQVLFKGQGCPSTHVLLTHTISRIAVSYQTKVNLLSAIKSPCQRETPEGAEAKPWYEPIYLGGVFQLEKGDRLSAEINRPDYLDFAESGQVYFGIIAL
SMILES,Potency [1],outcome [2],Potency [3],Potency [4],Potency [5],Potency [6],Potency [7],Potency [8],Potency [9],Potency [10],Potency [11],Potency [12],Potency [13],max response [14],Potency [15],max response [16],activity change % (negative = inhibition) [17],outcome [18],max response [19],max response [20]
CCSC(=O)N1CCCCCC1,> 92 µM (inactive),inactive,inactive,inactive,inactive,inactive,inactive,inactive,inactive,inactive,inactive,inactive,inactive,-15.2% and -3.96%,inactive,-11.6% and -2.5%,-3.1% (inactive) and -10.9% (inactive),inactive,2.92% (inactive) and -12.6% (inactive),-3.47% (inactive) and 3.01% (inactive)
Cc1cc(-c2ccc(N)c(C)c2)ccc1N,> 92 µM (inactive),,inactive,inactive,inactive,inactive,inactive,inactive,inactive,inactive,inactive,inactive,inactive,-4.96% and -4.31%,inactive,-15.7% and -12.6% and -3.84%,4.51% (inactive) and -14.4% (inactive),,-3.44% (inactive) and 7.54% (inactive) and -3.02% (inactive),
Nc1ccccc1-c1ccccc1,> 92 µM (inactive),inactive,inactive,inactive,inactive,inactive,inactive,inactive,inactive,,inactive,,inactive,14.6%,inactive,-0.398%,,inactive,3.8% (inactive),0.403% (inactive)
CC(C)(C)C(O)(CCc1ccc(Cl)cc1)Cn1cncn1 (centres undefined),> 92 µM (inactive),inactive,inactive,inactive,inactive,inactive,inactive,inactive,inactive,inactive,inactive,inactive,inactive,-9.24% and 6.75%,inactive,3% and 12.6%,-8.05% (inactive) and 4.64% (inactive),inactive,-1.87% (inactive) and -20% (inactive),
C=CC=O,> 92 µM (inactive),inactive,,inactive,inactive,inactive,inactive,inactive,inactive,inactive,inactive,inactive,,-0.594%,inactive,,2.84% (inactive),inactive,-14.3% (inactive),1.01% (inactive)
CN(C)N=O,> 92 µM (inactive),inactive,inactive,inactive,inactive,,inactive,inactive,inactive,inactive,inactive,inactive,inactive,-8.99%,inactive,1.95%,11.5% (inactive),inactive,-0.309% (inactive),2.44% (inactive)
C=CCO,> 92 µM (inactive),inactive,inactive,,inactive,inactive,inactive,inactive,inactive,inactive,inactive,inactive,inactive,-10.3%,,1.87%,,inactive,9.9% (inactive),-2.14% (inactive)
Clc1ccc(Cl)c(Cl)c1,> 92 µM (inactive),inactive,inactive,inactive,inactive,inactive,inactive,inactive,inactive,inactive,inactive,inactive,inactive,-7.44% and -24%,inactive,10.3% and -7.29%,-0.795% (inactive) and 9.45% (inactive),inactive,9.56% (inactive) and -10% (inactive),1.05% (inactive) and -0.643% (inactive)
ClC(Cl)Br,> 92 µM (inactive),inactive,inactive,inactive,inactive,inactive,inactive,inactive,inactive,inactive,inactive,inactive,inactive,-4.86%,inactive,1.73%,9.06% (inactive),inactive,7.42% (inactive),-4.5% (inactive)
ClCCBr,> 92 µM (inactive),inactive,inactive,inactive,inactive,inactive,inactive,inactive,inactive,inactive,inactive,inactive,inactive,-16.9%,inactive,-4.86%,0.0673% (inactive),inactive,-0.276% (inactive),-0.231% (inactive)
COc1cc(-c2ccc(N)c(OC)c2)ccc1N,> 92 µM (inactive),inactive,,inactive,inactive,inactive,inactive,inactive,inactive,inactive,inactive,inactive,inactive,8.08% and -9.67%,inactive,0.0176% and -5.1%,4.52% (inactive) and 5.28% (inactive) and -5.71% (inactive),,15.2% (inactive) and -15% (inactive) and -5% (inactive),3.75% (inactive) and 3.76% (inactive) and 11% (inactive)
O=[N+]([O-])c1cc(Cl)c(Cl)cc1Cl,> 92 µM (inactive),inactive,inactive,inactive,inactive,inactive,inactive,inactive,inactive,inactive,inactive,inactive,inactive,10.7%,inactive,2.5%,5.06% (inactive),inactive,-3.86% (inactive),-0.165% (inactive)
